Assay outcomes from PubChem.
MsrA inh = bovine MsrA inhibition; purified bovine MsrA, absorbance read-out; inhibition, % at 15.5 µM; hit rate 0.75% among 360,000; AID 651718;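 also: 0% = vehicle wells with enzyme and 100% = reference inhibitor wells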
MsrA act = activates bovine MsrA enzyme | purified bovine MsrA, absorbance read-out | activation, % at 10.6 µM | hit rate 0.3% among 360,000 | AID 602163; in the data active = activation above about 7.5%;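 also: 0% = vehicle and 100% = reference activator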
NPR2 activator = GC-B (human) receptor activation. HEK293-GC-B cells, CNP EC30, cGMP TR-FRET; 0% at EC30 CNP, 100% saturating CNP. hit rate 0.11% among 370,000. activation, % at 10 µM. P20594. AID 1920062;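 active = activation at 10 µM reaching about 35% in either raw or pattern-adjusted values, limit read from the data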
NPR1 activator = GC-A (human) enzyme activation; HEK293 GC-A cells, cGMP TR-FRET, EC30 ANP; 0% at EC30 ANP, 100% saturating ANP; P16066; hit rate 0.14% among 370,000; activation, % at 10 µM; in the data active = activation above about 40%
MsrA inh confirm = confirmation of bovine MsrA inhibitors | shares compounds with MsrA inh | purified bovine MsrA, absorbance read-out | inhibition, % at 15.5 µM | hit rate 41% among 2,300 | AID 651822;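 also: coupled to thioredoxin reductase with NADPH and selenocystamine and DMSO as substrate; 0% = vehicle only and 100% = full effect of reference inhibitor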
Numbers without * were called inactive. Sampled rows, rich in hits. Any-hit rate of the full collection: about 1.2%. Rule as the data show it, unless noted: active = inhibition above about 4.5%; inactive = the rest.

COc1cc(/C=N/NC(=O)c2ccc(C)nc2)cc([N+](=O)[O-])c1O was read as MsrA inh 5.3*, MsrA act -9.1, NPR2 activator -0.8, NPR1 activator -6.1 and MsrA inh confirm 3.9.
For Oc1cccc(/C=N/n2c(C3CCCCC3)n[nH]c2=S)c1 the results were MsrA inh -1.3, MsrA act 0.9, NPR2 activator -2.8 and NPR1 activator 1.5.
`COc1cc(/C=N/Nc2nc3ccccc3[nH]c2=O)ccc1O` gave MsrA inh 0.7, MsrA act -5.0, NPR2 activator 1.7 and NPR1 activator 3.1.
Screening CCN(CC)CCN(Cc1cc2cc3c(cc2[nH]c1=O)OCCO3)C(=S)NCC1CCCO1 (configuration not stated) returned MsrA inh 1.4, MsrA act -1.3, NPR2 activator 3.2 and NPR1 activator 0.2.
Cc1cc(C)n(C(=O)c2cc3sccc3[nH]2)n1 was read as MsrA inh 4.7*, MsrA act -2.3, NPR2 activator 1.9, NPR1 activator 2.1 and MsrA inh confirm 4.5.
Screening c1ccc(N=Nc2cn[nH]c2-c2ccco2)cc1 returned MsrA inh 6.9*, MsrA act -4.2, NPR2 activator -11.0, NPR1 activator 0.2 and MsrA inh confirm 4.5.
For COc1cc(/C=N/NC(=O)c2cccnc2)cc(Br)c1O the results were MsrA inh 4.7*, MsrA act -10.4, NPR2 activator -12.7, NPR1 activator -16.9 and MsrA inh confirm 4.1.
Screening O=C(O)/C=C/c1cn(-c2ccccc2)nc1-c1ccccc1 returned MsrA inh -0.3, MsrA act -2.5, NPR2 activator -4.5 and NPR1 activator -2.8.
`CCCC1CCC2(CCCN2CCOC(=O)Nc2ccc(OC)cc2)CC1` (configuration not stated) gave NPR2 activator -4.9 and NPR1 activator -7.9.
Screening O=[N+]([O-])c1cnc(Nc2ccc(Cl)cn2)c([N+](=O)[O-])c1 returned MsrA inh 6.1*, MsrA act 1.6, NPR2 activator 0.6, NPR1 activator 6.8 and MsrA inh confirm 8.0*.
CCn1c(COc2ccc(C)cc2)nnc1SCc1cccc(C(F)(F)F)c1 was read as NPR2 activator 3.8 and NPR1 activator -7.1.
O=C(/C=C/c1ccco1)Nc1ccccn1 was read as MsrA inh 3.9, MsrA act -6.5, NPR2 activator 4.4 and NPR1 activator -3.4.
Screening CCc1noc(C)c1C(=O)Nc1nc(-c2ccc(F)cc2)c(C)s1 returned MsrA inh 9.5*, MsrA act -4.1, NPR2 activator -2.7, NPR1 activator -1.6 and MsrA inh confirm 8.7*.
For c1cnn(-c2cncc(-n3cccn3)n2)c1 the results were MsrA inh 14.1*, MsrA act -4.3, NPR2 activator 5.1, NPR1 activator -2.6 and MsrA inh confirm 10.3*.
`O=C(N/N=C/c1ccc(N2CCOCC2)c([N+](=O)[O-])c1)c1ccc(F)cc1` gave MsrA inh 3.0, MsrA act -1.6, NPR2 activator -0.6 and NPR1 activator 6.4.
O=C(Nc1nc2ccc(S(=O)(=O)N3CCOCC3)cc2s1)c1cccs1 was read as MsrA inh 5.6*, MsrA act -2.0, NPR2 activator 2.2, NPR1 activator -1.3 and MsrA inh confirm 3.6.
Screening COc1cc(C=NNC(=O)c2ccccc2-n2cccc2)ccc1O returned MsrA inh 2.4, MsrA act -10.3, NPR2 activator -2.0 and NPR1 activator -6.3.
Screening CCOC(=O)C(=CNc1ccc(Cl)cn1)C(=O)OCC returned MsrA inh 3.5, MsrA act 6.5, NPR2 activator 3.0 and NPR1 activator 1.2.
Screening CCCCCNc1nc(N2CCCC2)c2c(c1C#N)CCN(C)C2 returned MsrA inh 0.9, MsrA act -1.1, NPR2 activator 9.3 and NPR1 activator 23.8.
Screening Cc1cc2n(c(=O)c1C#N)CCCN2c1cccc(Cl)c1 returned MsrA inh 6.9*, MsrA act -5.2, NPR2 activator 7.4, NPR1 activator 0.5 and MsrA inh confirm 5.5*.
For O=C(O)c1cccc(N/N=C/c2sc(N3CCOCC3)nc2-c2ccccc2)c1 the results were MsrA inh 18.9*, MsrA act -14.8, NPR2 activator -7.1, NPR1 activator -4.3 and MsrA inh confirm 16.9*.
For O=C(O)COc1ccccc1/C=N/Nc1ccc(S(=O)(=O)N2CCOCC2)cc1[N+](=O)[O-] the results were MsrA inh 4.9*, MsrA act -5.4, NPR2 activator -1.6, NPR1 activator 6.1 and MsrA inh confirm 4.5.
N/C(=N\N=C\c1ccc(O)cc1)c1nonc1N was read as MsrA inh 6.4*, MsrA act -2.2, NPR2 activator -5.1, NPR1 activator 2.4 and MsrA inh confirm 3.7.
Screening Clc1nccnc1N/N=C/c1ccc(Br)cc1 returned MsrA inh 3.8, MsrA act -3.5, NPR2 activator -5.3 and NPR1 activator -5.5.
`CCN1C(=O)C(O)(CC(=O)/C=C/C=C/c2ccccc2)c2ccccc21` (configuration not stated) gave MsrA inh 5.8*, MsrA act -5.0, NPR2 activator 2.9, NPR1 activator 2.0 and MsrA inh confirm 4.0.
O=C(N/N=C\C=C\c1ccc2c(c1)OCO2)c1ccc(F)cc1 was read as MsrA inh 6.4*, MsrA act -5.1, NPR2 activator -3.1, NPR1 activator -0.4 and MsrA inh confirm 4.9*.
Screening COC(=O)[C@H](CC(C)C)N1Cc2nnn(Cc3ccc(C)cc3)c2-c2cc(F)ccc2S1(=O)=O returned NPR2 activator 3.1 and NPR1 activator -1.9.
`O=C(CSc1ccc(-c2nc3ccccc3[nH]2)cn1)N1CCN(C(=O)c2ccco2)CC1` gave MsrA inh 5.1*, MsrA act -5.5, NPR2 activator 2.9, NPR1 activator 1.9 and MsrA inh confirm 2.1.
COc1ccccc1/C=C/C=N/NC(=O)c1cnccn1 was read as MsrA inh 7.1*, MsrA act -4.7, NPR2 activator -7.2, NPR1 activator 9.4 and MsrA inh confirm 5.4*.
For Cc1cccc(N=c2oc3cc(O)ccc3cc2C(N)=O)c1 the results were MsrA inh 8.0*, MsrA act 0.2, NPR2 activator 10.8, NPR1 activator 16.1 and MsrA inh confirm 10.0*.
O=C(O)c1ccc(/C=N/Nc2nc3ccccc3[nH]2)cc1 was read as MsrA inh 2.1, MsrA act -3.8, NPR2 activator -3.3 and NPR1 activator -8.7.
COc1cc([N+](=O)[O-])ccc1NC(=O)CN(C)C was read as MsrA inh 2.4, MsrA act -3.4, NPR2 activator 0.4 and NPR1 activator 0.4.
Screening N/C(=N\N=C\c1ccc(O)c(O)c1)c1nonc1N returned MsrA inh 3.9, MsrA act -2.5, NPR2 activator -1.7 and NPR1 activator 0.2.
